# Measured values as given in PubChem BioAssay.
# Several values for one entry are separate records, joined by “and”; a condition that tells them apart may be missing. Equal values may be shown once. Records with an inconclusive call do not appear. Activity calls are given as the source filed them. Unless noted, the rule behind the calls is not given here.
# Tests used:
# [1] = circadian clock period modulators, cell-based, LOPAC library, luminescence reporter (AID 2774); details: circadian reporter cells, at 7 µM, actives lie on both sides;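 note: values are relative to mean of DMSO wells on each plate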
# [2] = liver-stage malaria parasite growth inhibition, primary screen, cell-based, HepG2, luciferase luminescence, HepG2 viability (AID 624349; in the data active = parasite load remaining mostly below about 12%, no sharp cut-off; inactive = mostly above about 10%;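 note: 100% = mean of DMSO negative control wells on the same plate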); details: P. berghei liver stage in HepG2, luciferase luminescence, concentration not given here; parasite load remaining: stronger effect = lower value; viability: measured here: HepG2 viability without parasites
# [3] = tested on: Hepatitis C virus NS3 helicase; assay: HCV NS3 helicase inhibitors, primary screen, biochemical, fluorescence polarization, LOPAC1280 library (AID 687035; in the data active = inhibition above about 37%); details: Purified HCV NS3 helicase, Cy5-dT15 ssDNA binding fluorescence polarization; stronger effect = higher value; concentration not given here
# [4] = Cy5 fluorescence quenching or enhancement artefacts, artefact control for HCV NS3 helicase inhibitor project, biochemical, LOPAC1280 (AID 687037); details: Cy5-DNA-NS3h complex fluorescence interference counterscreen
# [5] = tested on: Aerobactin synthetase IucA (Klebsiella pneumoniae, hypervirulent); assay: IucA enzyme inhibition, biochemical, LOPAC library, absorbance readout (AID 1346212); details: IucA enzyme assay, absorbance (OD) readout; stronger effect = lower value;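 tested at 8 µM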;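 note: 100% = no compound wells and 0% = no enzyme wells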
# [6] = growth inhibition of DIPG glioma cells, dose response, cell-based, SU-DIPG-XIII, MIPE4.0, CellTiter-Glo, qHTS (AID 1347061; cut-off not given, nearly all actives have AC50 up to about 37 µM;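 note: cells exposed to compound for 48 hours before readout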); details: SU-DIPG-XIII viability, CellTiter-Glo ATP luminescence
# [7] = growth inhibition of DIPG glioma cells, dose response, cell-based, JHH-DIPG-1, MIPE4.0, CellTiter-Glo, qHTS (AID 1347062; cut-off not given, nearly all actives have AC50 up to about 27 µM;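 note: cells exposed to compound for two days before readout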); details: JHH-DIPG-1 viability, CellTiter-Glo ATP luminescence
# [8] = growth inhibition of DIPG glioma cells, dose response, cell-based, SU-DIPG-IV, MIPE4.0, CellTiter-Glo, qHTS (AID 1347063; cut-off not given, nearly all actives have AC50 up to about 30 µM;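 note: compound exposure lasted 48 hours before the viability readout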); details: SU-DIPG-IV viability, CellTiter-Glo ATP luminescence
# [9] = growth inhibition of DIPG glioma cells, dose response, cell-based, SU-DIPG-XIII, MIPE5.0, CellTiter-Glo, qHTS (AID 1347064; cut-off not given, nearly all actives have AC50 up to about 23 µM;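 note: cells exposed to compound for 48 hours before the viability read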); details: SU-DIPG-XIII viability, CellTiter-Glo ATP luminescence
# [10] = SU-DIPG-VI glioma cell viability, MIPE4.0 library, CellTiter-Glo luminescence, qHTS (AID 1347066; cut-off not given, nearly all actives have AC50 up to about 30 µM;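 note: cells exposed to compound for 48 hours before readout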); details: CellTiter-Glo ATP luminescence
# [11] = JHH-DIPG-1 glioma cell viability, MIPE5.0 library, CellTiter-Glo luminescence, qHTS (AID 1347067; cut-off not given, nearly all actives have AC50 up to about 26 µM;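 note: cells exposed to compound for 48 hours before readout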); details: JHH-DIPG-1 glioma viability, CellTiter-Glo ATP luminescence
# [12] = sensitizers of A549 cells to miR-34 induction, primary screen, imaging, A549 dox-inducible miR-34, nuclei and caspase counts (AID 1347080;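 active = compounds whose cell count with miR-34 switched on is under 0.7 times the count with it off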); details: A549 miR-34 inducible, Hoechst nuclei count, 48 h
# [13] = inhibitors of Cryptococcus chitosan production, flow cytometry, Cibacron Brilliant Red staining (AID 1347148); details: Cryptococcus neoformans chitosan, stronger effect = lower value; at 10 µM unless noted;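 note: compound exposure lasted three days at 37 degrees C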
# [14] = phospholipid biosynthesis inhibitors in animal cells, primary screen, cell-based, LOPAC library, screen 4 (AID 1347384); details: phospholipid biosynthesis inhibition screen, at 10 µM
# [15] = viability rescue of complex I mutant cybrids, primary screen, cell-based, galactose medium, ATP luminescence (AID 1645843;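 active = z-score of at least 1.8 in each of two replicates, scored against plate mean and spread of sample wells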;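 note: positive z means more ATP and so rescue of galactose-driven cybrid death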); details: complex I mutant cybrid cells, 72 h, stronger effect = higher value
# [16] = survival rescue of mitochondrial mutant cells in low glucose, primary screen, MELAS cybrids, Rieske KO mouse fibroblasts, CellTiter-Glo (AID 1508586;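 active = mean z-score across replicates of 1.96 or higher in either the MELAS or the Rieske mutant cell line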;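 note: z relative to plate mean and SD of compound and empty wells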)
# [17] = growth inhibition of DIPG glioma cells, dose response, cell-based, SU-DIPG-XVII, MIPE5.0, CellTiter-Glo, qHTS (AID 1347060; cut-off not given, nearly all actives have AC50 up to about 26 µM;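 note: cells exposed to compound for 48 hours before viability readout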); details: SU-DIPG-XVII viability, CellTiter-Glo ATP luminescence
# [18] = viability loss in pontine glioma line – cell-based, SU-DIPG-XXV, MIPE5.0, CellTiter-Glo, qHTS, dose response (AID 1347065; cut-off not given, nearly all actives have AC50 up to about 26 µM;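 note: cells exposed to compound for 48 hours before ATP readout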); details: CellTiter-Glo ATP luminescence
# [19] = SU-DIPG-XXV glioma cell viability, MIPE5.0 library, qHTS (AID 1347068; cut-off not given, nearly all actives have IC50 up to about 30 µM;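 note: cells exposed to compound for 48 hours before viability readout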)
# [20] = measured here: relative caspase fold change +Dox/-Dox
# [21] = measured here: total cells with miR-34 induction, stronger effect = lower value
# [22] = measured here: total cells without miR-34 induction
compound,measurement,setting,value
COc1ccc2c(c[n+](C)c3c4cc5c(cc4ccc23)OCO5)c1OC,period change,[1],0.045 h (inactive)
same,parasite load remaining,[2],41.8% (inactive)
same,viability,[2],157%
same,inhibition,[3],-3% (inactive)
same,fluorescence ratio (interference),[4],0.9 (inactive)
same,remaining activity,[5],110% (inactive)
same,AC50,[6],26.4 µM (active)
same,AC50,[7],4.18 µM (active)
same,AC50,[8],5.26 µM (active)
same,AC50,[9],4.17 µM (active)
same,AC50,[10],8.33 µM (active)
same,AC50,[11],5.9 µM (active)
same,fold change,[12]; stronger effect = lower value,1.19 (inactive) and 0.771 (inactive)
same,fold change,[12]; [20],0.571 and 1.14
same,cell count,[12]; [21],525 and 1050
same,cell count,[12]; [22],442 and 1360
same,fold fluorescence,[13],7.04 [at 143.5 µM] (inactive)
same,outcome,[14],inactive
same,z-score,[15],-1.52 (inactive)
NCCc1ccc(S(=O)(=O)F)cc1,period change,[1],-0.1 h (inactive)
same,inhibition,[3],-2% (inactive)
same,fluorescence ratio (interference),[4],0.9 (inactive)
same,remaining activity,[5],99.4% (inactive)
same,fold change,[12]; stronger effect = lower value,1.01 (inactive) and 0.94 (inactive)
same,fold change,[12]; [20],0.956 and 0.406
same,cell count,[12]; [21],10400 and 7770
same,cell count,[12]; [22],10400 and 8270
same,outcome,[14],inactive
same,z-score,"[16]; MELAS cybrid survival, CellTiter-Glo 48 h, stronger effect = higher value",-0.305 (inactive)
same,z-score,"[16]; Rieske KO mouse fibroblast survival, CellTiter-Glo 72 h",-1.62
same,z-score,[15],0.125 (inactive)
CC(=O)NBr,period change,[1],0.03 h (inactive)
same,inhibition,[3],-1% (inactive)
same,fluorescence ratio (interference),[4],0.9 (inactive)
same,remaining activity,[5],100% (inactive)
same,fold change,[12]; stronger effect = lower value,1.03 (inactive)
same,fold change,[12]; [20],2.31
same,cell count,[12]; [21],10500
same,cell count,[12]; [22],10100
same,outcome,[14],inactive
same,z-score,[15],0.61 (inactive)
CCn1cnc2c(Nc3cccc(Cl)c3)nc(N[C@@H]3CCCC[C@@H]3N)nc21,period change,[1],0.275 h (inactive)
same,parasite load remaining,[2],33.4% (inactive)
same,viability,[2],108%
same,inhibition,[3],-2% (inactive)
same,fluorescence ratio (interference),[4],0.9 (inactive)
same,remaining activity,[5],98.9% (inactive)
same,fold change,[12]; stronger effect = lower value,0.982 (inactive)
same,fold change,[12]; [20],0.968
same,cell count,[12]; [21],797
same,cell count,[12]; [22],812
same,outcome,[14],inactive
same,z-score,[15],-1.48 (inactive)
C/C=C(/C)C(=O)O[C@H]1C(C)=C2[C@H]([C@@H]1OC(=O)CCCCCCC)[C@@](C)(OC(C)=O)C[C@H](OC(=O)CCC)[C@@]1(O)[C@H]2OC(=O)[C@@]1(C)O,period change,[1],9.62 h (inactive)
same,inhibition,[3],-3% (inactive)
same,fluorescence ratio (interference),[4],1 (inactive)
same,remaining activity,[5],86.6% (inactive)
same,AC50,[17],0.0525 µM (active)
same,AC50,[6],0.59 µM (active)
same,AC50,[7],0.0469 µM (active)
same,AC50,[8],0.00743 µM (active)
same,AC50,[9],0.295 µM (active)
same,AC50,[18],0.0235 µM (active)
same,AC50,[10],0.105 µM (active)
same,IC50,[19],1.32 µM (active)
same,fold change,[12]; stronger effect = lower value,1.93 (inactive) and 1.56 (inactive)
same,fold change,[12]; [20],0.132 and 0.916
same,cell count,[12]; [21],662 and 522
same,cell count,[12]; [22],343 and 336
same,fold fluorescence,[13],5.31 [at 76.8 µM] (inactive)
same,outcome,[14],inactive
same,z-score,[15],-1.38 (inactive)
CCCn1c(C)c(C(=O)c2cccc3ccccc23)c2ccccc21,remaining activity,[5],107% (inactive)
same,fold change,[12]; stronger effect = lower value,0.889 (inactive)
same,fold change,[12]; [20],1.38
same,cell count,[12]; [21],5580
same,cell count,[12]; [22],6280
Nc1ccc(CCN2CCN(c3cccc(C(F)(F)F)c3)CC2)cc1,period change,[1],0.14 h (inactive)
same,inhibition,[3],-3% (inactive)
same,fluorescence ratio (interference),[4],0.9 (inactive)
same,remaining activity,[5],102% (inactive)
same,fold change,[12]; stronger effect = lower value,0.992 (inactive)
same,fold change,[12]; [20],0.858
same,cell count,[12]; [21],8520
same,cell count,[12]; [22],8580
same,outcome,[14],inactive
same,z-score,[15],-0.665 (inactive)
NCC(O)c1cc(O)c(O)cc1F (stereo not drawn),period change,[1],-0.105 h (inactive)
same,inhibition,[3],1% (inactive)
same,fluorescence ratio (interference),[4],0.9 (inactive)
same,remaining activity,[5],110% (inactive)
same,fold change,[12]; stronger effect = lower value,1.02 (inactive)
same,fold change,[12]; [20],1.46
same,cell count,[12]; [21],10300
same,cell count,[12]; [22],10200
same,outcome,[14],inactive
same,z-score,[15],-1.47 (inactive)
C[C@]12C=CC(=O)C=C1CC[C@@H]1C2=CC[C@]2(C)[C@@H](C(=O)CN3CCN(c4cc(N5CCCC5)nc(N5CCCC5)n4)CC3)CC[C@@H]12,remaining activity,[5],102% (inactive)
CNc1ccc2oc(C[C@H]3O[C@@]4(CC[C@H]3C)O[C@H]([C@H](C)C(=O)c3ccc[nH]3)[C@H](C)C[C@H]4C)nc2c1C(=O)O,period change,[1],-0.125 h (inactive)
same,inhibition,[3],1% (inactive)
same,fluorescence ratio (interference),[4],1 (inactive)
same,remaining activity,[5],119% (inactive)
same,fold change,[12]; stronger effect = lower value,0.828 (inactive)
same,fold change,[12]; [20],1.6
same,cell count,[12]; [21],428
same,cell count,[12]; [22],516
same,outcome,[14],inactive
same,z-score,[15],-1.52 (inactive)
CN(C(=O)Cc1ccc(Cl)c(Cl)c1)C(CN1CCCC1)c1cccc(OCC(=O)O)c1 (stereo not drawn),period change,[1],-0.06 h (inactive)
same,inhibition,[3],-4% (inactive)
same,fluorescence ratio (interference),[4],1 (inactive)
same,remaining activity,[5],103% (inactive)
same,fold change,[12]; stronger effect = lower value,1.05 (inactive)
same,fold change,[12]; [20],1.11
same,cell count,[12]; [21],10700
same,cell count,[12]; [22],10200
same,outcome,[14],inactive
same,z-score,[15],0.31 (inactive)
CCCN1CC[C@@H]2c3cc(O)ccc3CC[C@@H]21,period change,[1],-0.045 h (inactive)
same,inhibition,[3],-4% (inactive)
same,fluorescence ratio (interference),[4],0.9 (inactive)
same,remaining activity,[5],105% (inactive)
same,fold change,[12]; stronger effect = lower value,1.1 (inactive)
same,fold change,[12]; [20],0.654
same,cell count,[12]; [21],11000
same,cell count,[12]; [22],10000
same,outcome,[14],inactive
same,z-score,[15],0.605 (inactive)
NC(N)=Nc1ccc2[nH]c3c(c2c1)C[C@@]1(O)[C@H]2Cc4ccc(O)c5c4[C@@]1(CCN2CC1CC1)[C@H]3O5,period change,[1],-0.11 h (inactive)
same,inhibition,[3],-6% (inactive)
same,fluorescence ratio (interference),[4],0.9 (inactive)
same,remaining activity,[5],86.3% (inactive)
same,fold change,[12]; stronger effect = lower value,1.08 (inactive)
same,fold change,[12]; [20],0.809
same,cell count,[12]; [21],9750
same,cell count,[12]; [22],9000
same,outcome,[14],inactive
same,z-score,[15],-0.92 (inactive)
COc1ccc2[nH]c3c(c2c1)CCNC3,period change,[1],-0.105 h (inactive)
same,inhibition,[3],1% (inactive)
same,fluorescence ratio (interference),[4],0.9 (inactive)
same,remaining activity,[5],108% (inactive)
same,fold change,[12]; stronger effect = lower value,1.02 (inactive)
same,fold change,[12]; [20],0.898
same,cell count,[12]; [21],10400
same,cell count,[12]; [22],10200
same,outcome,[14],inactive
same,z-score,[15],0.28 (inactive)
CCCn1c(=O)c2[nH]c(C3CCCC3)nc2n(CCCOC(=O)c2ccc(S(=O)(=O)F)cc2)c1=O,period change,[1],-0.07 h (inactive)
same,inhibition,[3],-3% (inactive)
same,fluorescence ratio (interference),[4],1 (inactive)
same,remaining activity,[5],102% (inactive)
same,fold change,[12]; stronger effect = lower value,0.972 (inactive)
same,fold change,[12]; [20],1.12
same,cell count,[12]; [21],6100
same,cell count,[12]; [22],6280
same,outcome,[14],inactive
same,z-score,[15],-0.865 (inactive)
